# Assay outcomes as filed in PubChem BioAssay.
# DAX1 inh-1 = DAX1 (NR0B1) inhibitors, primary screen, cell-based, HEK293, Gal4-DAX1, luciferase luminescence; Nuclear receptor subfamily 0 group B member 1 (Homo sapiens), P51843; HEK293 Gal4-DAX1 luciferase reporter; inhibition, % at 6.75 µM; hit rate 0.99% among 340,000; AID 504766, 2011;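 active = inhibition above the mean over all tested compounds plus 3 SD, cut at about 4.2% in these data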;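 also: 0% = DAX1-transfected cells with DMSO and 100% = empty-vector control cells with DMSO; inhibition shows as a rise in luminescence from relieved DAX1 repression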
# hcDAF-12 act = H. contortus DAF-12 nuclear receptor activators, primary screen, cell-based, luminescence, HEK293, lit1-tk-luc reporter; activation, % at 6.8 µM; hit rate 1.4% among 370,000; HEK293 hcDAF-12 lit1-tk-luc reporter; 0% DMSO, 100% Δ7-dafachronic acid;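 active = activation above the mean of all tested compounds plus 3 SD, cut at about 5.5% in these data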;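 also: 100% = response to 3 µM Δ7-dafachronic acid high control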
# ssDAF-12 act = S. stercoralis DAF-12 nuclear receptor activators, primary screen, cell-based, luminescence, HEK293, GRIP1 co-expression, lit1-tk-luc. HEK293 ssDAF-12/GRIP1 lit1-tk-luc reporter; % of 3 µM dafachronic acid response. hit rate 1% among 370,000. Nuclear hormone receptor DAF-12 (Strongyloides stercoralis). activation, % at 6.8 µM;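 active = activation above the mean over all tested compounds plus 3 SD, cut at about 0.9% in these data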;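 also: 0% = DMSO-only wells and 100% = 3 µM delta7-dafachronic acid wells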
# AHR activator = AHR activators, primary screen, cell-based, luminescence, luciferase reporter, human; Aryl hydrocarbon receptor (Homo sapiens), P35869; hit rate 2.5% among 320,000; AHR-responsive luciferase reporter cells; AID 2796, 2010; activation, % at 5 µM; in the data active = activation above about 47%;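 also: 0% = vehicle wells and 100% = reference agonist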
# DAX1 inh-2 = DAX1 (NR0B1) inhibitors on StAR promoter, primary screen, cell-based, luminescence, SF-1 (NR5A1), full-length DAX-1; hit rate 1.1% among 370,000; inhibition, % at 6.8 µM; HEK293T StAR-luciferase reporter, SF-1/DAX-1 repression relief;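 active = inhibition above the mean over all tested compounds plus 3 SD, cut at about 3.6% in these data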;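 also: 0% = DAX-1 cells with DMSO and 100% = cells lacking DAX-1 with DMSO; higher inhibition means more luminescence from relief of DAX-1 repression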
# hgDAF-12 ag = H. glycines DAF-12 receptor agonists, primary screen, cell-based, luminescence, HEK293, GAL4 fusion, UAS-luciferase. Nuclear hormone receptor DAF-12 (Heterodera glycines), GAL4 fusion. HEK293 GAL4-hgDAF12 UAS-luciferase reporter, agonist luminescence; normalized to butyrate control. activation, % at 6.8 µM. hit rate 1.8% among 370,000;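 active = activation above a cutoff set at the mean of all screened compounds plus 3 SD, cut at about 10% in these data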;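 also: 0% = DMSO wells and 100% = sodium butyrate wells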
# DAX1 conf = DAX1 (NR0B1) inhibitors relieving SF-1 repression, confirmation, cell-based, luminescence, HEK293T, full-length DAX-1, SF-1 activated StAR promoter; shares compounds with DAX1 inh-2; HEK293T StAR-promoter luciferase reporter, SF-1/DAX-1 repression; inhibition, % at 6.8 µM; hit rate 87% among 2,400;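 active = inhibition above the average of every tested compound plus 3 SD, cut at about 3.8% in these data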;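 also: 0% = DAX-1 cells with DMSO and 100% = no DAX-1 control cells with DMSO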
# Target sequence (P51843 whole entry, looked up): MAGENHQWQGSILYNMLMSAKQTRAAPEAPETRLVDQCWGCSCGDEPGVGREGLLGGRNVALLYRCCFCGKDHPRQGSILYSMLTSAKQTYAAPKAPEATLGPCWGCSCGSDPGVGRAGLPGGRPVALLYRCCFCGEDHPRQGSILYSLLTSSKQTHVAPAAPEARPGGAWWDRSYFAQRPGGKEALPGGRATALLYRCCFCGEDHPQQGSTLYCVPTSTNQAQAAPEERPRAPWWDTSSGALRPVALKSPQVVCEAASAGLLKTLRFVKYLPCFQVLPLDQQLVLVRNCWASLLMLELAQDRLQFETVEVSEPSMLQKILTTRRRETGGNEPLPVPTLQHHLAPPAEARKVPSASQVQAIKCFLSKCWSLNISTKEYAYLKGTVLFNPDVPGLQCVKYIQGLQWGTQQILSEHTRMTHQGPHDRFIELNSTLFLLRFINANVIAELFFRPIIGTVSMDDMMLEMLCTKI
# SF1 mutant ctr = StAR reporter signal changes without DAX1, counter-screen for DAX1 inhibitor project, cell-based, luminescence, AF-2 mutant SF-1, transactivation; shares compounds with DAX1 inh-2; HEK293 StAR-luciferase, SF-1 AF2 mutant; inhibition, % at 6.8 µM; hit rate 78% among 2,400; AID 652136, 2013;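 active = inhibition above the mean of all tested compounds plus 3 SD, cut at about 3% in these data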;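 also: 0% = DAX-1 transfected cells with DMSO and 100% = cells without DAX-1 with DMSO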
# Active calls of the source: *; . = no result given. Rows were chosen to be rich in hits. Some 5.7% of all compounds tested hit in one or more screens of this group.
SMILES,DAX1 inh-1,hcDAF-12 act,ssDAF-12 act,AHR activator,DAX1 inh-2,hgDAF-12 ag,DAX1 conf,SF1 mutant ctr
Cc1ccc(OCc2csc(N)n2)cc1,1,1,-1,8,5.1*,7,3,2
COc1ccc2c(c1)[nH]c1c(=O)n(Cc3ccccn3)cnc12,3,2,-1,12,0,0,.,.
Cc1cc(NC(=O)CSc2ccc(-c3ccc(Br)cc3)nn2)no1,1,3,0,3,5.3*,7,0,0
COc1cc(C)ccc1OCc1cc(C(=O)N2CCN(C3CCCCC3)CC2)no1,1,3,0,4,5.7*,11*,5.7*,3.8*
COC(=O)C1CCN(C(=O)c2ccc3nccnc3c2)CC1,1,2,-1,.,0,-1,.,.
O=C(Nc1cccc([N+](=O)[O-])c1)NC1CCCCCCC1,1,4,-1,.,5.5*,5,4.6*,4.3*
CCN(CC(=O)Nc1ccc(OC)cc1)C(=O)Cc1cccs1,1,2,-1,4,1,0,.,.
CCOCC(=O)NC1CCc2cc(OC(=O)COCC)c(OC)c(OC)c2-c2ccc(SC)c(=O)cc21 (stereo unspecified),1,1,-1,.,4.5*,-4,17*,-6
Cc1ccccc1-c1nnc2n1N=C(c1ccc(O)c(O)c1)CS2,.,-3,-2,.,5.2*,-7,21*,-7
CC(C)[C@H](NC(=O)OC(C)(C)C)c1cc(C(=O)N2CCOCC2)c(N)s1,.,0,-1,.,6.0*,6,0,-2
COc1ccc(NC(=O)N2CCN(C(=O)C3CCCO3)CC2)cc1 (stereo unspecified),0,0,-1,0,1,2,.,.
CC1=CCC2C(=O)N(c3ccccc3OC(=O)c3ccccc3F)C(=O)C2C1 (stereo unspecified),1,1,0,19,0,1,.,.
COc1cc(Cl)c(C)cc1NC(=O)COC(=O)CCc1nc2ccccc2c(=O)[nH]1,0,0,-2,3,1,-1,.,.
CCOC(=O)C(NC(=O)Nc1ccc(Cl)cn1)(Oc1ccc(F)cc1)C(F)(F)F (stereo unspecified),1,4,0,5,4.8*,7,4.0*,3.2*
C/C(=N/NC(=O)c1ccncc1)c1ccc(NC(=O)c2ccc(Cl)cc2Cl)cc1,2,2,0,8,5.3*,6,3,0
O=C1CSc2ccc(C(=O)N3CCCC(C(=O)N4CCOCC4)C3)cc2N1 (stereo unspecified),.,1,-2,.,1,2,.,.
Cc1ccc(OCc2cc(C(=O)N(CCO)Cc3cccs3)no2)cc1C,3,5,0,21,5.1*,7,6.1*,3.7*
O=C(CN1CCc2ccccc2C1)Nc1ccccc1F,1,-1,-1,-3,0,-1,.,.
O=C(Nc1ccc2c(c1)OCO2)c1ccccn1,1,2,0,22,8.8*,11*,9.9*,7.1*
CCOC(=O)N1CCN(S(=O)(=O)c2ccc(C(=O)Nc3nc4ccccc4s3)cc2)CC1,0,2,-1,1,0,-1,.,.
COc1cccc(N2CCN(C(=O)c3ccc(CS(=O)c4ccccc4Cl)o3)CC2)c1 (stereo unspecified),-1,-2,-1,10,11*,-4,14*,-9
O=c1[nH]cnc2c1sc1nc3c(c(-c4ccc(Cl)cc4)c12)CCC3,0,-1,-1,-2,1,-1,.,.
O=C(Nc1ccccc1)NC1CCCCCCC1,.,4,0,3,1,8,.,.
O=c1cc(CN2CCCC2)c2ccccc2o1,.,0,-1,.,0,-2,.,.
COc1ccc2nc(SCC(=O)Nc3ccc4c(c3)OCCO4)[nH]c2c1,-1,-5,-3,15,-3,-8,.,.
SMILES,DAX1 inh-1,hcDAF-12 act,ssDAF-12 act,AHR activator,DAX1 inh-2,hgDAF-12 ag,DAX1 conf,SF1 mutant ctr
CC1(NC(=S)Nc2ccccc2)CCS(=O)(=O)C1 (stereo unspecified),.,-1,-2,-4,0,0,.,.
Cc1onc(-c2ccccc2)c1C(=O)NNC(=S)NC(=O)c1ccc2c(c1)OCO2,2,0,0,12,-1,3,.,.
Cc1cc(C(=O)COC(=O)c2ccco2)c(C)n1Cc1ccco1,2,-3,-3,-5,-1,-8,.,.
O=C1c2ccccc2C(c2nnnn2Cc2ccccc2)N1CCOc1ccccc1 (stereo unspecified),.,8.2*,0,.,7.2*,19*,6.5*,4.1*
CC(C)(C)OC(=O)COc1cc(F)ccc1[N+](=O)[O-],0,-1,-1,2,0,1,.,.
Cc1cc(=O)[nH]c(SCC(=O)c2ccccc2)c1C#N,-2,-2,-1,30,-1,0,.,.
O=C(O)COc1ccc(C(=O)Cc2ccc3c(c2)OCCCO3)c(O)c1,0,-3,-1,-1,0,-1,.,.
COc1cc(C)ccc1OCc1cc(C(=O)NCc2ccncc2)no1,1,2,0,15,4.7*,11*,5.3*,3.0*
Cc1cc(C(=O)COC(=O)c2ccc(O)cc2O)c(C)n1C(C)C,2,4,0,-1,7.3*,12*,9.8*,5.0*
Cc1cc(C(=O)COC(=O)Cc2c(F)cccc2Cl)c(C)n1C,2,5,0,.,5.0*,10,5.8*,3.2*
O=C(c1ccc2c(Cl)c3c(nc2c1)CCCC3)N1CCC(N2CCCCC2)CC1,1,-1,-1,0,9.0*,9,7.0*,6.1*
CCOc1ccc(/C=N/OCC(=O)Nc2ccc3c(c2)OCO3)cc1,0,0,-2,4,0,2,.,.
